Experimental data from PubChem BioAssay AID1117319 (Southern Research Institute, 2015).
Several values for one entry are separate records, joined by “and”; a condition that tells them apart may be missing. Equal entries are not always repeated. The campaign covered roughly 260,000 compounds. About 1,500 (0.58%) were called active. Inconclusive results (about 5%) are left out.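 Rule for the calls: active = inhibition above a set limit at one or more doses, reproduced on every date tested; inconclusive = results disagree between test dates, or hit never tested in dose response; inactive = the rest.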 These entries were drawn from the full list. Potency and affinity values are given separately.

Molecular target: Virion infectivity factor (Human immunodeficiency virus type 1 group M subtype B (isolate BH10)) + Virion infectivity factor (Human immunodeficiency virus type 1 group M subtype B (isolate BRU/LAI)) + Virion infectivity factor (Human immunodeficiency virus type 1 group M subtype B (isolate PCV12)) + Virion infectivity factor (Human immunodeficiency virus type 1 group M subtype B (isolate HXB2)) + DNA dC->dU-editing enzyme APOBEC-3G (Homo sapiens) (UniProt P69720+P69721+P69722+P69723+Q9HC16)
Experiment: HIV-1 Vif–A3G interaction blockers – biochemical, TR-FRET, GST-Vif 1-94, biotin-A3G peptide, dose response retest, primary screen (AID 1117319);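 note: Vif residues 1-94 fused to GST binding biotinylated APOBEC3G peptide 110-148; 0% = full assay without inhibitor and 100% = GST in place of GST-Vif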
Conditions: TR-FRET GST-Vif / biotin-A3G peptide binding; hits give high values

inhibition, inactive:
COc1ccc(CCNC(=O)c2ccc(NS(=O)(=O)c3c(C)noc3C)cc2)cc1OC -8.32%, COc1cccc(C(=O)N[C@@H](CCSC)c2nc3ccccc3[nH]2)c1 5.58%, Cc1ccc(C2C3CSCC=C3C(C#N)=C(N)C2(C#N)C#N)cc1 (centres undefined) 8.68%, N#CC1=C(N)C(C#N)(C#N)C(c2cccnc2)C2COCC=C12 (centres undefined) 0.31%, CCOC(=O)c1c(C)[nH]c(C(=O)OCC(=O)Nc2cccnc2Cl)c1C -0.74%, O=C(CN1/C(=C(/O)c2ccccc2)C(=O)c2ccccc2S1(=O)=O)c1ccccc1 -0.58%, Cc1ccc(C(=O)CN2/C(=C(\O)c3ccccc3)C(=O)c3ccccc3S2(=O)=O)c(C)c1 2.58%, COc1cccc(-c2nnc3sc(-c4ccco4)nn23)c1 5.27%, c1coc(-c2nn3c(-c4ccco4)nnc3s2)c1 24.5%, CCOc1ccccc1NC(=O)CSc1n[nH]c(=O)n1-c1ccccc1 -11.6%, CCOC(=O)Nc1ccc2c(c1)OCO2 -0.36%, COC(=O)CNc1ccc2c(c1)OCO2 26.3%, Cn1c(CNC(=O)CNC(=O)c2cccc(F)c2)cc(=O)n(C)c1=O 1.22%, O=C1CC(N2CCSCC2)C(=O)N1c1cccc(Cl)c1 (centres undefined) 2.84%, N=C1/C(=C/c2ccco2)C(=O)N=C2SC(CC(=O)N3CCCC3)=NN12 22.9%, COc1ccc(/C=C2/C(=N)N3N=C(CC(=O)N4CCCC4)SC3=NC2=O)cc1 -6.36%, COc1ccc(CNC(=O)COC(=O)c2[nH]c(C)c(C(C)=O)c2C)cc1OC 7.14%, CN(c1ccc(OCC(=O)NC2CCC(O)CC2)cc1)S(=O)(=O)c1ccc(Cl)cc1 (centres undefined) -2.71%, O=c1cc(-c2ccccc2F)oc2ccccc12 17.5%, O=c1cc(-c2ccccc2Cl)oc2cc(O)cc(O)c12 -0.34%, O=c1[nH]c(=O)n(Cc2ccccc2)c2nc(-c3cccs3)n(CCO)c12 0.78%, Cc1ccc(S(=O)(=O)Cn2nnnc2C(CC(C)C)N2CCN(c3ccccc3)CC2)cc1 (centres undefined) -7.24%, Cc1ccc(S(=O)(=O)Cn2nnnc2C(CC(C)C)N2CCN(C(=O)c3ccco3)CC2)cc1 (centres undefined) 28%, COC(=O)CSc1ncnc2scc(-c3ccccc3)c12 13.7%, Cc1ccc2cccc(Oc3ncnc4scc(-c5ccccc5)c34)c2n1 -1.8%, COc1cc(C)cc2c1OC(c1ccccc1)CC2=O (centres undefined) -0.37%, COc1ccc(C2CC(=O)c3ccccc3O2)cc1 (centres undefined) 18.3%, O=c1c2cn[nH]c2[nH]c(=S)n1-c1ccccc1F -1.23%, CCC(C)NCCCOc1c(C)cc(C)cc1Br (centres undefined) -1.93%, CCC(CC)C(=O)N(CCc1ccc(OC)cc1)Cc1nc2ccccc2c(=O)[nH]1 -1.67%, COCC(=O)N(CCc1ccc(OC)cc1)Cc1nc2ccccc2c(=O)[nH]1 0.5%, O=C(CNC(=O)c1cccc(Cl)c1)NCC(c1cccs1)N1CCOCC1 (centres undefined) -8.67%, Cc1nnc2ccc(-c3cccc(NS(C)(=O)=O)c3)nn12 30.9%, Cc1cc(C)n2c(SCC(O)=C(C#N)c3nc4ccccc4[nH]3)nnc2n1 -1.4%, CCCn1c(SC/C(O)=C(\C#N)c2nc3ccccc3[nH]2)n[nH]c1=O 8.52%, O=C(Nc1ccccn1)C1CCN(S(=O)(=O)c2cccs2)CC1 -2.3%, O=C(Nc1ccc(Cl)cn1)C1CCN(S(=O)(=O)c2cccs2)CC1 2.8%, Cc1ccc(S(=O)(=O)NCC(=O)OC(C(=O)c2ccccc2)c2ccccc2)cc1 (centres undefined) 17.9%, CCCCN1C(=O)C(CC(=O)NCc2ccco2)CC(C(=O)N(CC)CC)=C1C (centres undefined) -1.7%, Cn1cc(C(=O)N/N=C/c2ccc(Br)c([N+](=O)[O-])c2)c2ccccc21 -0.7%, NC(=O)COC(=O)CNC(=O)c1ccc(Cl)cc1 -2.39%, Cc1ccc(C(=O)Nc2sc3c(c2C#N)CCCCC3)cc1C -3.7%, Cc1cccc(C(=O)Nc2sc3c(c2C#N)CCCCC3)c1 -5.88%, CC(C)(C)c1ccc(OCCC(=O)OCC(=O)Nc2ccc(N3CCOCC3)cc2)cc1 -3.5%, O=C(O)c1cc(S(=O)(=O)O)ccc1O 9.92%, O=P(c1ccccc1)(c1ccccc1)c1cc(S(=O)(=O)O)ccc1O 26.4%, O=Nc1c(O)ccc2cc(S(=O)(=O)O)ccc12 24.3%, Nc1cc(S(=O)(=O)O)cc2ccc(S(=O)(=O)O)cc12 0.1%, COc1ccc(C)cc1-n1c(C)cc(C=O)c1C -0.15%, c1ccc(Cn2ncc3ccccc32)cc1 23.7%, Cc1cc([N+](=O)[O-])nn1CC(=O)N/N=C/c1ccccc1Br -3.16%, O=C(Cc1cccs1)Nc1ccc(S(=O)(=O)Nc2ncccn2)cc1 26.2%, COC(=O)c1ccc(C(=O)OC)c(NC(=O)CCC(=O)O)c1 17.1%, Cc1nc2ccc(NC(=O)Cc3ccsc3)cc2s1 -2.69%, Cc1cc(NC(=O)CCCC(=O)NCc2cccs2)no1 10.9%, Cc1nc2ccc(NC(=O)Cc3ccccc3F)cc2s1 13.4%, Cc1ccnc(NS(=O)(=O)c2ccc(NC(=O)Cc3ccccc3)cc2)n1 4.16%, COC(=O)c1cc(OC)c(OC)cc1NC(=O)Cc1cccs1 10.3%, Cc1cc(NS(=O)(=O)c2ccc(NC(=O)Cc3cccs3)cc2)no1 -3.09%, COc1ccc(OC)c(-c2nc(C(N)=O)c3[nH]c(=O)n(-c4ccc(F)cc4)c3n2)c1 -0.73%, NNC(=O)c1nc(-c2cccc(-n3cccc3)c2)no1 2.13%, CC(=O)Nc1ccc(C(=O)COC(=O)CCc2ccccc2)c(F)c1 -7.82%, FC(F)(F)c1cnc(-n2cc[nH]c2=S)c(Cl)c1 -3.85%, CCCCN=C1NC(=O)C(CC(=O)NCCc2ccc(OC)cc2)S1 (centres undefined) 21.5%, CCOc1ncccc1C(=O)NCCN1C(=O)S/C(=C/c2cccs2)C1=O 17.3%, Cc1nc(Nc2ccccc2)c2oc3ccc(Cl)cc3c2n1 -10.6%, Cc1ccc(-c2cc(C(=O)Nc3ccccc3C)c3ccccc3n2)o1 0.87%, Cc1ccc(NC(=O)c2cc(-c3ccc(C)o3)nc3ccccc23)cc1 20.7%, CCc1c(C(=O)OC)nnc2cc(C)nn12 -2.39%, COc1ccc(SCC(=O)Nc2ccc(N3CCN(C)CC3)c(F)c2)cc1 -1.67%, CC(=O)c1c(C)[nH]c(C(=O)OCC(=O)NCC(C)C)c1C -6.38%, CNC(=O)COC(=O)c1[nH]c(C)c(C(C)=O)c1C 1.68%, CCOC(=O)c1c(C)[nH]c(C(=O)OCC(=O)N2CCN(S(=O)(=O)c3ccc(C)cc3C)CC2)c1C -6.76%, Cc1[nH]ccc(=O)c1Oc1ncc(C(F)(F)F)cc1Cl -2.35%, Cc1ccc(-c2nn(Cc3ccccc3)cc2/C=C/C(=O)O)cc1C -3.26%, COc1ccc(OC)c(C(c2nnnn2C2CCCC2)N2CCN(c3ccccc3F)CC2)c1 (centres undefined) -6.38% and 2.54%, COc1ccc(C)cc1NC(=O)C(C)N(c1ccc(C)cc1)S(C)(=O)=O (centres undefined) -0.78%, CCC(CC)C(=O)N1CC(=O)Nc2ccc(F)cc2C1c1ccccc1 (centres undefined) -0.74%, COc1cc(/C=C2\SC(=N)N(c3ccc4c(c3)OCO4)C2=O)cc(OC)c1O 2.68%, Cc1ccc(N2C(=O)/C(=C/c3ccco3)SC2=S)cc1 -7.25%, CC(/C=C1\SC(=S)N(CC(=O)N2CCN(c3ccccc3)CC2)C1=O)=C\c1ccccc1 25.6%, COc1cccc(/C=C2\SC(=S)N(c3cccnc3)C2=O)c1OC -3.12%, N=C1S/C(=C\c2cccc3ccccc23)C(=O)N1c1ccc(F)cc1 -3.83%, O=C(O)CN1C(=O)/C(=C\C(Br)=C\c2ccccc2)SC1=S 8.8%, O=C1/C(=C\c2ccc(O)cc2)SC(=S)N1c1cccnc1 1.44%, COc1ccc(CCN2C(=O)/C(=C\c3ccco3)SC2=S)cc1OC 0.31%, C[C@H](O)[C@@H]1C(=O)N2CCc3ccc(N4CCOCC4)cc3[C@@H]2C[C@@H]1N(C)S(=O)(=O)c1ccccc1 -8.52%, CN1C(=O)C(N=Nc2ccccc2C(=O)O)N(C)C1=S (centres undefined) 30.3%, Cc1ccc(SCC(=O)N(C)CC(=O)Nc2cccc(F)c2)cc1 0.72%, COc1cccc(-n2c(SC)nnc2-c2cnccn2)c1 -0.18%, CCN(CC(=O)Nc1cc(Cl)ccc1C)C(=O)c1ccc2c(=O)n3c(nc2c1)CCC3 2.7%, CN(C)Cc1cn(CCC(=O)O)c2ccccc12 -3.96%, O=C1OC/C(=C(/O)c2ccc(Cl)cc2)C1=O -8.18%, O=C(O)c1ccc(/C=C2/SC(=S)N(Cc3ccccc3)C2=O)cc1 -0.52%, Cc1ccc(/C=C2\SC(=S)N(Cc3ccccc3)C2=O)o1 29.5%, O=C1/C(=C/c2cccs2)SC(=S)N1c1ccccc1 -6.53%, O=C1/C(=C/c2cccnc2)SC(=S)N1c1ccccc1 8.11%, Cc1ccc(/C=C2\SC(=S)N(c3cccnc3)C2=O)cc1 21.1%, Cc1cccc(N2C(=O)/C(=C/c3cccnc3)SC2=S)c1 -1.54%
